{"source": "PubChem BioAssay (NCATS)", "note": "Results filed as inconclusive are left out. A number with no mark means an inactive call. The call rests on the fitted dose curve; in most records, active means well fitted activation curve with a large enough effect; inconclusive means small, poorly fitted or top-dose-only effect; inactive means flat fitted curve, though single readings scatter. Starred links: 1 amine or outer side, 2 acyl side, 3 side chain; linkers in the order of their positions; H or OH if unused. Positions of bridges follow the written chain, without caps; N, C: chain ends. Non-standard residues stand in square brackets, D forms with d. Residues, ends and D or L forms follow the SMILES beside them. ξ: configuration not given here. *: point of attachment. X3 = C[C@@H](Oc1ccc([C@H](N[*:1])C(=O)[*:2])cc1)[C@]1(/C=C\\C(=O)[*:3])CO1; d(aIle) = CC[C@H](C)[C@@H](N)C(=O)O; X2 = CC(C)[C@@H](O)C(C)C(=O)*; ξNMeF = CNC(Cc1ccccc1)C(=O)O; ξT = CC(O)C(N)C(=O)O; ξS = NC(CO)C(=O)O", "data": [{"assay": "HEK293 12hr Apoptosis Induction qHTS against the NCATS CANVASS Library (AID 1347361); further: 0% is about no effect", "details": "HEK293 caspase-3/7 Caspase-Glo luminescence; series mostly up to 46.1 µM; caspase activation: at the top concentration", "description": "Natural products and their derivatives continue to be wellsprings of nascent therapeutic potential. However, many laboratories have limited resources for biological evaluation, leaving their previously isolated or synthesized compounds largely or completely untested. To address this issue, the Canvass library of natural products was assembled (https://tripod.nih.gov/canvass), in collaboration with academic and industry researchers, for quantitative high-throughput screening (qHTS) across a diverse set of cell-based and biochemical assays. The pure (>85% purity by liquid chromatography/mass spectrometry [LC/MS]) Canvass library of 346 natural products were submitted by 45 academic laboratories and companies around the world. We collected pure natural products to circumvent deconvolution and structure elucidation due to time and resource limitations. The library was formatted into 1536-well plates and evaluated in 50 qHTS (in an 11-pnt concentration series) bioassays with broad scope of disease-relevant mechanisms. The resulting data set from 50 different assays was then systematically analyzed to identify overall trends and specific natural products with interesting biological activities. Reported herein are the results of each individual qHTS and their corresponding assay protocol. The Caspase-Glo (R) (Promega) is a homogeneous, luminescent assay that measures caspase activity. The detection substrate contains tetrapeptide sequence DEVD in an \"add-mix-measure\" format. The reagent generates a luminescent signal produced by a thermostable luciferase. The luminescence is proportional to the amount of caspase activity in the assay reaction. National Center for Advancing Translational Sciences (NCATS), Rockville, MD National Institute of Health (NIH), Bethesda, Maryland\nCancer Cell Apoptosis Assay 1. In a 1536 well, white solid bottom tissue culture plates (Corning 7494), HEK293 cancer cells in DMEM + 10% FBS + 1% P/S media were dispensed in each well at a final concentration of 500 cells / well (5uL volume) using the Multidrop Combi (Thermo Fisher Scientific) dispenser. 2. Compounds were pin transferred (~23nL volume) via Wako Pin-tool (Wako Automation, Richmond VA) equipped with a 1536 pin head. The assay plates were treated with compounds in a concentration series with a final concentration range of […] to 103uM. 3. Doxorubicin was used as a control in a 16pnt titration (1mM; 1:2 dilution; 16-points; n = 2; column 3, rows 1 - 32) and was pin transferred via Wako Pin-tool equipped with a 1536 pin head. The final concentration range of doxorubicin is 0.1nM - 4uM. 4. The assay plates were incubated for 12 hours at 37 degrees C/5% CO2/95% Rh. 5. 3uL Caspase-Glo 3/7 (R) (Promega) detection reagent was then added to the assay plates (columns 2 - 48, rows 1 - 32) and incubated at room temperature, covered from light, for 15 min. 6. Luminescence signal was acquired via the ViewLux plate reader (PerkinElmer) using a clear filter, 20 second exposure, and 2x binning settings.", "values": [{"smiles": "CC[C@H](C)[C@H]1NC(=O)[C@@H](NC(=O)C(C)[C@H](O)C(C)C)[C@@H](C)OC(=O)C2COC(=O)CNC(=O)/C=C\\[C@]3(CO3)[C@@H](C)Oc3ccc(cc3)[C@H](NC1=O)C(=O)N(C)C(Cc1ccccc1)C(=O)NC(C(C)O)C(=O)N2", "note": "(some centres undefined) (X2-T[d(aIle)][X3][ξNMeF][ξT][ξS]; ester 1-C; linker 3-6 via G)", "caspase activation": "-0.949% [at 27.5 µM]"}, {"smiles": "CO[C@H]1[C@H](O[C@H]2CC[C@]3(C=O)[C@H]4CC[C@]5(C)[C@@H](C6=CC(=O)OC6)CC[C@]5(O)[C@@H]4CC[C@]3(O)C2)O[C@H](C)[C@H](O)[C@@H]1OC", "caspase activation": "-3.2%"}, {"smiles": "C=C[C@H]1CN2CCc3c([nH]c4cccc(OC)c34)[C@@H]2C[C@@H]1/C(=C\\OC)C(=O)OC", "caspase activation": "3.93%"}, {"smiles": "C[N+](C)(C)CCc1c[nH]c2ccccc12", "caspase activation": "2.85%"}, {"smiles": "C[C@]12CCC3[C@@H](CC[C@@H]4C[C@@H](O)CC[C@]34CO)[C@@]1(O)CC[C@@H]2C1=CC(=O)OC1", "note": "(some centres undefined)", "caspase activation": "-2.7%"}, {"smiles": "C[C@]12CC(O)C3[C@@H](CC[C@@H]4C[C@@H](O)CC[C@]34CO)[C@@]1(O)CC[C@@H]2C1=CC(=O)OC1", "note": "(some centres undefined)", "caspase activation": "-3.42%"}, {"smiles": "CCC(=O)N[C@@H](C[C@H](C)C(Cl)(Cl)Cl)C(=O)N1C(=O)C=C(OC)[C@@H]1C[C@H](C)C(Cl)Cl", "caspase activation": "3.36%"}, {"smiles": "CC[C@@H]1CN2CCC3(Nc4cccc(OC)c4C3=O)[C@@H]2C[C@@H]1/C(=C\\OC)C(=O)OC", "note": "(some centres undefined)", "caspase activation": "3.46%"}, {"smiles": "C/C(=C\\[C@H](C)C(=O)C[C@H](O)CC1CC(=O)NC(=O)C1)[C@@H]1OC(=O)/C=C/CC/C=C/C=C/[C@@H]1C", "caspase activation": "-1.46%"}, {"smiles": "CCCCC1CC[C@H]2CCCC(CCC)N12", "note": "(some centres undefined)", "caspase activation": "1.61%"}, {"smiles": "C/C=C/[C@@H]1[C@H]2C[C@@H](C)CC[C@@H]2C(C)=C[C@H]1C(=O)c1c(O)c(-c2ccc(O)cc2)c[nH]c1=O", "caspase activation": "4.69%"}, {"smiles": "COC1=C(C2=C(OC)C(=O)c3cc4c(c(O)c3C2=O)C(=O)O[C@H](C)C4)C(=O)c2c(cc3c(c2O)C(=O)O[C@H](C)C3)C1=O", "caspase activation": "3.04% [at 15.4 µM]"}, {"smiles": "C1=C2CCCN[C@H]2C2CC1[C@H]1CCCCN1C2", "note": "(some centres undefined)", "caspase activation": "-0.222%"}, {"smiles": "CO[C@H]1C[C@H](O[C@H]2[C@@H](O)C[C@H](O[C@H]3CC[C@]4(C=O)[C@H]5CC[C@]6(C)C(C7=CC(=O)OC7)CC[C@]6(O)[C@@H]5CC[C@]4(O)C3)O[C@@H]2C)O[C@H](C)[C@H]1O[C@H]1C[C@@H](OC)[C@@H](O[C@@H]2O[C@H](CO)[C@@H](O)[C@H](O)[C@H]2O)[C@@H](C)O1", "note": "(some centres undefined)", "caspase activation": "-2.91%"}, {"smiles": "C=C(C)[C@H]1C(=O)c2c3c(cc4c5c(n1c24)[C@@]1(C)[C@@H](CC[C@H]2[C@](C)(/C=C/C=C(\\C)C(=O)O)[C@@H](O)CC[C@@]21C)C5)C1=CC(C)(C)OC(C)(C)[C@H]1[C@@H]3O", "caspase activation": "6.04%"}, {"smiles": "CC[C@]12C=CCN3CC[C@]4(C(=C(C(=O)OC)C1)Nc1ccccc14)[C@@H]32", "caspase activation": "-0.477%"}, {"smiles": "COC1C(O)C(C)OC(OC2C(Oc3cccc4c(O)c5c(=O)oc6ccc(C)c7c(=O)oc(c34)c5c67)OC(C)C(O)C2O)C1O", "note": "(centres undefined)", "caspase activation": "-0.651%"}, {"smiles": "CCCC[C@@H](C)/C=C1/CN2CCC[C@H]2[C@@](C)(O)[C@@H]1O", "caspase activation": "1.67%"}, {"smiles": "CO[C@@]12c3c(C)cc(O)c4c(=O)occ(c34)C(=O)[C@@H]1[C@]13COC(=O)c4c(O)cc(C)c(c41)C(=O)[C@H]2[C@@H]3OC(C)=O", "caspase activation": "6.22%"}, {"smiles": "C/C=C1/CN2CC[C@@]34c5ccccc5N(C)[C@@H]3[C@@H]2C[C@@H]1[C@H]4C(=O)OC", "caspase activation": "1.18%"}, {"smiles": "C[C@]12CC(O)C3[C@@H](CCC4C[C@@H](O)CC[C@@]43CO)[C@@]1(O)CC[C@@H]2C1=CC(=O)OC1", "note": "(some centres undefined)", "caspase activation": "-3.41%"}, {"smiles": "C=CC(C)(C)[C@@]12C[C@H]3C(=O)N/C(=C\\c4cnc[nH]4)C(=O)N3[C@@H]1Nc1ccccc12", "caspase activation": "1.52%"}, {"smiles": "CO[C@H]([C@@H](C)[C@H]1O[C@]1(C)C[C@H](C)/C=C/C=C(\\C)[C@H]1O[C@@H](CC(=O)O)CC[C@@H]1C)[C@@H](C)O", "caspase activation": "4.4%"}, {"smiles": "CO[C@@H](/C=C/CC/C=C/C(=O)O)[C@@H](O)[C@H](C)/C=C(\\C)[C@H](O)[C@H](C)C(=O)CCCC1CC(=O)NC(=O)C1", "caspase activation": "3.47%"}, {"smiles": "CCCC[C@@H]1CC[C@H]2CCCC(CCCO)N12", "note": "(some centres undefined)", "caspase activation": "1.38%"}, {"smiles": "c1ccc2nc3c(cc2c1)[nH]c1ccccc13", "caspase activation": "-8.32%"}, {"smiles": "CC(C)CC1C(=O)O[C@H](C(C)C)C(=O)N(C)C(CC(C)C)C(=O)O[C@@H](C(C)C)C(=O)N(C)C(CC(C)C)C(=O)O[C@H](C(C)C)C(=O)N(C)C(CC(C)C)C(=O)O[C@@H](C(C)C)C(=O)N1C", "note": "(some centres undefined)", "caspase activation": "19.1%"}, {"smiles": "CC[C@H]1CN2CCc3c([nH]c4cccc(OC)c34)[C@@H]2C[C@@H]1/C(=C\\OC)C(=O)OC", "caspase activation": "-0.472%"}, {"smiles": "O[C@H]1C=C[C@@]23CCN(Cc4cc5c(cc42)OCO5)[C@@H]3C1", "caspase activation": "1.85%"}, {"smiles": "CC[C@@H]1CN2CCc3c([nH]c4cccc(OC)c34)[C@@H]2C[C@@H]1/C(=C\\OC)C(=O)OC", "caspase activation": "2.48%"}, {"smiles": "C=CC(C)(C)[C@@]12C[C@H]3C(=O)N/C(=C/c4cnc[nH]4)C(=O)N3[C@@H]1Nc1ccccc12", "caspase activation": "-1.63%"}, {"smiles": "C/C=C1/CN2CC[C@]34C(=C(C(=O)OC)[C@H]1C[C@H]23)Nc1ccccc14", "caspase activation": "0.954%"}, {"smiles": "C=C[C@]12C=CCN3CC[C@@]4(c5ccccc5NC(=O)[C@@H]4C1)[C@@H]32", "caspase activation": "1.02%"}, {"smiles": "C/C=C(\\C)C(=O)O[C@@H]1[C@@H](O)[C@@H]2O[C@H]3[C@H](O[C@@H](CCCCC)CCCCCCC(=O)CCC(=O)OC[C@@H](O2)[C@H]1OC(=O)/C=C/c1ccccc1)O[C@H](C)[C@H](OC(C)=O)[C@@H]3O", "caspase activation": "5.99%"}]}]}
